# Test results: ChEMBL document CHEMBL3988442, “University of Dundee, Small-Polar-MMV Screening Library” (2021)
# Screen size: about 66,000 compounds; about 960 (1.5%) showed an effect of 50% or more. The sample as a whole holds a higher share of strong results than the screen did.
# Tested on: Trypanosoma brucei
# Assay: Trypanosoma brucei 72 hour study
# Assay type: functional, organism-based
# Design: scale not given: in the data most compounds retested in dose-response had high values
compound,measurement,setting,value
COc1ccc(CN2CCc3ncnc(C4CC4)c3CC2)cc1.O=C(O)C(F)(F)F,Percent Effect,"30 µM, 30.03 µM",-6.255%
Cc1nc(C)n(CC2CCCCN2Cc2nc3ccccc3o2)n1 (centres undefined),Percent Effect,"30.3 µM, […]",-29.61%
same,Percent Effect,"10 mM, 10 mM as filed; unlikely as a test dose",-25.93%
Cc1cc(N2CCCC(O)(CN(C)C)C2)c2cc3c(cc2n1)OCO3 (centres undefined),Percent Effect,"30 µM, 30.03 µM",17.65%
Cc1cc(N2CCCC3(CN(C)C(=O)O3)C2)c2cc3c(cc2n1)OCO3 (centres undefined),Percent Effect,"30 µM, 30.03 µM",-17.57%
Cc1cc(N2CCC(O)(CN(C)C)C2)c2cc3c(cc2n1)OCO3 (centres undefined),Percent Effect,"30 µM, 30.03 µM",101.2%
CN(C)C[C@H]1OC[C@@H]2CCN(S(=O)(=O)c3ccc(F)cc3)C[C@@H]21.O=C(O)C(F)(F)F,Percent Effect,"30 µM, 30.03 µM",-20.07%
Cn1cncc1CN1CCC2(CC1)COCCN(S(C)(=O)=O)C2.O=C(O)C(F)(F)F,Percent Effect,"30.3 µM, […]",-5.891%
CCN1CCN2CCCN(S(=O)(=O)c3cccc(F)c3)C2C1=O (centres undefined),Percent Effect,"30.3 µM, […]",65.65%
CCCc1cc(C(=O)N2CC(c3ccncc3)C2)ccn1,Percent Effect,"30.3 µM, […]",-10.84%
O=C(Nc1cccc(CN2CCOC2=O)c1)N1CCCC1,Percent Effect,"30 µM, 30.03 µM",-2.123%
Cc1cc(C)c2cc(CNCc3ccc(C)o3)c3nn(C)c(=O)n3c2c1,Percent Effect,"30.3 µM, […]",-8.702%
CC(C)NC(=O)[C@H]1C[C@@H]2CN(C(=O)NCc3ccccc3)C[C@H]1O2,Percent Effect,"30 µM, 30.03 µM",43.99%
Cc1nc(C2(O)CCCNCC2)sc1CCOc1ccc(F)cc1.Cl (centres undefined),Percent Effect,"30.3 µM, […]",73.77%
O=C(NCC1CCOC1)N1CCN(Cc2ccc3c(c2)CCO3)CC1 (centres undefined),Percent Effect,"30 µM, 30.03 µM",54.6%
Cc1ccc2c(c1)C1(CCNCC1)CN2C(=O)C(C)C,Percent Effect,"30.3 µM, […]",-10.81%
CCOC(=O)N1CC2(CCNCC2)c2cc(Cl)ccc21.Cl,Percent Effect,"30.3 µM, […]",80.77%
Cl.Fc1ccccc1Cn1c(C2CCNCC2)cc2cccnc21,Percent Effect,"30.3 µM, […]",37.09%
Cc1cc(CCC(N)=O)cc(C2CCCN2Cc2cnc(C)nc2)n1 (centres undefined),Percent Effect,"30.3 µM, […]",-5.889%
O=C(CO)N1CCC(CCc2ccnc(Nc3cnccn3)c2)CC1,Percent Effect,"30.3 µM, […]",12.44%
COc1cccc(CN2CCCC2c2ccc[nH]2)c1 (centres undefined),Percent Effect,"30 µM, 30.03 µM",1.101%
COc1cccc(CNC2CCCOc3cc(C)ccc32)n1 (centres undefined),Percent Effect,"30 µM, 30.03 µM",-17.07%
Cc1oncc1C(=O)N1CC2CC1(C(=O)N(C)C)C2,Percent Effect,"30.3 µM, […]",-15.18%
CC(C)NC1CCc2[nH]c(=O)ccc2C1.O=C(O)C(F)(F)F (centres undefined),Percent Effect,"30.3 µM, […]",-14.11%
Cl.Cl.O=C([C@H]1CCCN1)N1CC2(CCNCC2)c2cc(Cl)ccc21,Percent Effect,"30.3 µM, […]",11.24%
CC(C)C[C@H](N)C(=O)N1CC2(CCNCC2)c2cc(Cl)ccc21.Cl.Cl,Percent Effect,"30.3 µM, […]",46.04%
CCOc1ccccc1-c1cc(N)[nH]n1.Cl,Percent Effect,"30.3 µM, […]",-3.53%
COc1cc(CCC(=O)N2CCC(c3cc4nccnc4[nH]3)CC2)on1,Percent Effect,"30.3 µM, […]",60.69%
CC1c2ncc(Cn3cccn3)n2CCN1Cc1ccc(F)cc1.O=C(O)C(F)(F)F (centres undefined),Percent Effect,"30.3 µM, […]",6.386%
COc1cc(CN[C@@H]2COC[C@H]2Cc2cc(C)no2)cc(OC)c1.O=C(O)CC(O)(CC(=O)O)C(=O)O,Percent Effect,"30.3 µM, […]",16.22%
O=C(O)CC(O)(CC(=O)O)C(=O)O.OCCN(Cc1ccncc1)CC1(c2ccc(Cl)cc2)CCCC1,Percent Effect,"30.3 µM, […]",12.41%
COCCNc1ccc(CC2CCCNC2)cn1.Cl (centres undefined),Percent Effect,"30.3 µM, […]",0.7781%
NCC(c1ccc(Cl)cc1)N1CCc2sccc2C1 (centres undefined),Percent Effect,"30.3 µM, […]",100.3%
CC(C)C[C@H](NC(=O)Cn1ccc2c(Cl)cccc21)C(=O)O,Percent Effect,"30 µM, 30.03 µM",-31.2%
CCOC(=O)[C@@H]1[C@@H](OC)C(=O)N(C)C12CCN(C(=O)C(CC)CC)CC2,Percent Effect,"30.3 µM, […]",47.28%
c1ccc(N2CCC(c3ccncc3)CC2)cc1,Percent Effect,"30.3 µM, […]",0.5256%
COc1cccc(-c2noc(-c3ccc(NCC(C)C)nc3)n2)c1OC,Percent Effect,"30 µM, 30.03 µM",3.504%
CNC(=O)c1ccc(CN(C)C(=O)Nc2nnc(C(C)C)s2)cc1,Percent Effect,"30 µM, 30.03 µM",1.168%
CCOCC1CN(C(=O)Cc2ccccn2)Cc2cnn(C)c21.O=C(O)C(F)(F)F.O=C(O)C(F)(F)F (centres undefined),Percent Effect,"30.3 µM, […]",-7.447%
c1ccc2c(c1)CCN(c1nc(-c3ccncc3)nc3c1CCNC3)C2,Percent Effect,"30 µM, 30.03 µM",-16.52%
COc1cc(C(=O)N(Cc2ccco2)C2CC2)cc2c1OCCO2,Percent Effect,"30 µM, 30.03 µM",51.93%
Cc1cc(N2CCC(N(C)C(=O)c3ccccc3F)CC2)nc(C)n1,Percent Effect,"30 µM, 30.03 µM",-12.35%
O=C(NCCCn1ccccc1=O)c1cnc(-c2ccsc2)s1,Percent Effect,"30 µM, 30.03 µM",22.57%
CCC1CN(C(=O)c2csc3nc(-c4ccc(Cl)cc4)cn23)CCN1 (centres undefined),Percent Effect,"30 µM, 30.03 µM",66.56%
COc1cccc(-c2nc(C)c(C(=O)N[C@@H](CCSC)C(=O)O)s2)c1,Percent Effect,"30 µM, 30.03 µM",-41.8%
CNC(=O)[C@@]12CCO[C@@H]1CCN(Cc1ccc3c(c1)OCO3)C2.O=C(O)C(F)(F)F,Percent Effect,"30.3 µM, […]",-39.27%
CN(Cc1ccncc1)C1COC2(CCN(Cc3ccsc3)CC2)C1.O=C(O)C(F)(F)F.O=C(O)C(F)(F)F.O=C(O)C(F)(F)F (centres undefined),Percent Effect,"30 µM, 30.03 µM",11.15%
O=C(NCc1ccc2c(c1)OCO2)c1ccc(N2CCCCCC2)nc1,Percent Effect,"30 µM, 30.03 µM",-3.476%
CN(C)[C@@H]1CN(Cc2ccc(O)cc2)C[C@H]1c1cn(C)c2ccccc12.Cl,Percent Effect,"30.3 µM, […]",10.26%
COCC(=O)NCc1cnc(C)nc1-c1cn(C)c2ccc(OC)cc12,Percent Effect,"30.3 µM, […]",-5.457%
Oc1cc(CNCCCN2CCCC2)nc2ccc(F)cc12,Percent Effect,"30 µM, 30.03 µM",-52.8%
CC1=C(C#N)C(=O)NC(=O)/C1=C\c1c(C)nn(-c2ccccc2)c1O,Percent Effect,"30.3 µM, […]",8.75%
Cc1cnc2c(c1NCc1ccc3c(c1)OCO3)c(=O)n(C)c(=O)n2C,Percent Effect,"30 µM, 30.03 µM",-27.04%
COc1ccc(CNC(=O)NCc2c(C)cc(C)[nH]c2=O)cc1,Percent Effect,"30 µM, 30.03 µM",50.39%
CCOc1ccc(N2CCCN=C2NC(=O)c2cccc(OC)c2)cc1,Percent Effect,"30.3 µM, […]",-26.63%
O=C(O)C(F)(F)F.O=C(c1ccc[nH]1)N1CCn2cc(Cn3cccn3)nc2C1,Percent Effect,"30.3 µM, […]",63.53%
CNC(=O)CN(C)c1cncc(OCC(C)C)n1,Percent Effect,"30 µM, 30.03 µM",-18.74%
CC(C)COc1cncc(N2CCCN(c3ncccn3)CC2)n1,Percent Effect,"30.3 µM, […]",-75.77%
CC(C)COc1cncc(N(C)C2CCN(c3ncccn3)CC2)n1,Percent Effect,"30.3 µM, […]",90.23%
